# Measurements as given in PubChem BioAssay (NCATS).
# Inconclusive results are not listed. Entries that show only a call come without a potency. Active and inactive are the calls of the source. Calls follow the shape of the dose curve; as a rule, active = well fitted cell-killing curve with a large enough effect; inconclusive = small, poorly fitted or top-dose-only effect, or effect the other way; inactive = no such curve, though single readings can be large or run the other way.
# Tests used:
# [1] = Quantitative High-Throughput drug screen in 47 multiple myeloma cell lines against the NCATS MIPE library collection: KMS11_JCRBsus cell viability assay (AID 1919873); also: nearly all actives have a fitted effect of over 50% in size
# Summary of the method: (§1)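 500 cells/well; MIPE 4.0 drugs pin-transferred; 48 h, 37C, 5% CO2. CellTiter-Glo, 5 min RT, luminescence. Controls: DMSO 100%, media 0%.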
# [2] = Quantitative High-Throughput drug screen in 47 multiple myeloma cell lines against the NCATS MIPE library collection: KMS28BM_JCRB cell viability assay (AID 1919874); also: nearly all actives have a fitted effect of over 35% in size
# Summary of the method: as §1
# Potency is read from the fitted curve at half-maximal effect.
SMILES,Potency [1],Potency [2]
CC(C(=O)O)c1cccc(C(=O)c2ccccc2)c1 (stereo not given),inactive,inactive
OCCN1CCN(CCCN2c3ccccc3Sc3ccc(C(F)(F)F)cc32)CC1,13.2 µM (active),23.5 µM (active)
CCC1(c2ccccc2)C(=O)NCNC1=O,inactive,inactive
COc1ccccc1OCC(O)CN1CCN(CC(=O)Nc2c(C)cccc2C)CC1 (stereo not given),inactive,inactive
CN(C)C(=N)N=C(N)N,inactive,inactive
Fc1ccc([C@@H]2CCNC[C@H]2COc2ccc3c(c2)OCO3)cc1,23.5 µM (active),20.9 µM (active)
CC[C@@]1(O)C(=O)OCc2c1cc1n(c2=O)Cc2cc3c(CN(C)C)c(O)ccc3nc2-1,3.72 µM (active),0.662 µM (active)
CC(COc1ccccc1)N(CCCl)Cc1ccccc1 (stereo not given),inactive,18.7 µM (active)
CC(=O)OCC(CCn1cnc2cnc(N)nc21)COC(C)=O,inactive,inactive
CN1CCN(CCCN2c3ccccc3Sc3ccc(Cl)cc32)CC1,14.8 µM (active),20.9 µM (active)
CC#C[C@]1(O)CC[C@H]2[C@@H]3CCC4=CC(=O)CCC4=C3[C@@H](c3ccc(N(C)C)cc3)C[C@@]21C,7.43 µM (active),7.43 µM (active)
CCC1(C)CC(=O)NC1=O (stereo not given),inactive,inactive
COc1ccc(C2CNC(=O)C2)cc1OC1CCCC1 (stereo not given),inactive,inactive
COc1cc2nc(N3CCN(C(=O)c4ccco4)CC3)nc(N)c2cc1OC,13.2 µM (active),10.5 µM (active)
Cn1c(=O)c2[nH]cnc2n(C)c1=O,inactive,inactive
